outcome, Potency and activation data for 17 compounds are collected here from PubChem BioAssay (NCATS).

A number with no mark means an inactive call. Results filed as inconclusive are left out. Activity calls are given as the source filed them. Unless noted, calls follow the shape of the dose curve; as a rule, active = well fitted curve in the direction sought with a large enough effect; inconclusive = small, poorly fitted or top-dose-only effect, or another doubt; inactive = no such curve, though single readings can be large; an effect the other way counts as inactive or inconclusive.

Assay [1] has as its target Methanococcus maripaludis chaperonin (MmCpn) (UniProt Q6LX38). In words: High-Throughput Screening for Modulators of Cytosolic Chaperonin Activity: MmCpn Primary Screen (AID 488978).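 Also: 50 nM MmCpn enzyme hydrolysing 30 µM ATP at 37 °C; 0% is about no effect.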 A digest of the protocol: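 MmCpn (50 nM final) was preincubated with compound 5 min at RT, then 30 uM ATP (final) was added and the reaction ran 10 min at 37C. ADP produced was detected by Transcreener HTRF (ex 320 nm; em 590/665 nm).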

Assay [2] has as its target Transient receptor potential cation channel subfamily V member 1 (Homo sapiens) (UniProt Q8NER1). Briefly: HTS Assay for Compounds that Act as Enhancers of the Vanilloid Receptor 1 (AID 488979). Also: 0% is about no effect. A digest of the protocol:
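Calcium influx kinetics via Fluo-8 (480/520 nm) in TRPV1-expressing cells, 2000/well cultured overnight at 35.5C. Compound-alone read 3 min (agonist phase), followed by EC20 capsaicin challenge for 2 min (enhancer phase).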

The target of assay [3] is Thyrotropin receptor (Homo sapiens) (UniProt P16473). Briefly: qHTS Assay for Antagonists of the Thyroid Stimulating Hormone Receptor (AID 488980). Also: series mostly up to about 58 µM; 0% is about no effect. A digest of the protocol: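 HEK293 cells transfected with human TSHR, suspended in HEPES-buffered HBSS with 70 uM RO 20-1724, were treated with compounds plus TSH at EC80 (4 nM final). cAMP was measured by competitive HTRF (cryptate anti-cAMP antibody, cAMP-d2 acceptor).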

The target in assay [4] is D(1A) dopamine receptor (Homo sapiens) (UniProt P21728). In words: HTS Assay for Allosteric Agonists of the Human D1 Dopamine Receptor: Primary Screen for Agonists (AID 488981). Also: 0% is about no effect. In outline:
(§1)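 Calcium flux in an inducible, force-coupled HEK293 Trex D1 line (overnight at 30 C): agonist mode is the 180 s kinetic read after compound; potentiator mode is the following 180 s read after dopamine at EC20.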

For assay [5] the target is unchanged. Briefly: HTS Assay for Allosteric Agonists of the Human D1 Dopamine Receptor: Primary Screen for Potentiators (AID 488982). Also: 0% is about no effect. A digest of the protocol:
as §1

A short description of assay [6]: Validation screen for small molecules that induce genotoxicity in human embryonic kidney (HEK293T) cells expressing luciferase-tagged ELG1 (AID 493106). Also: 0% is about no effect. A digest of the protocol:
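Luminescence from an ELG1-luciferase fusion serves as the read-out, rising when genetic stress elevates ELG1 protein. HEK293T reporter cells (2,000 per well) received 23 nL compound, incubated 16 hr at 37 °C, then ONE-Glo for 30 min at room temperature.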

Assay [7] deals with ATPase family AAA domain-containing protein 5 (Homo sapiens) (UniProt Q96QE3). Briefly: Validation screen for small molecules that inhibit ELG1-dependent DNA repair in human embryonic kidney (HEK293T) cells expressing luciferase-tagged ELG1 (AID 493107). Also: nearly all actives have a fitted effect of over 70% in size. Also: potency is read from the fitted curve at half-maximal effect. A digest of the protocol:
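Luminescence from ONE-Glo, developed 30 min at room temperature, served as read-out of ELG1-luciferase levels. Beforehand, reporter HEK293T cells received 5-fluorouridine plus test compound for 16 hr at 37 °C.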

For assay [8], the target named is D(1A) dopamine receptor (Homo sapiens) (UniProt P21728). Briefly: HTS Assay for Allosteric Agonists of the Human D1 Dopamine Receptor: Primary Screen for Antagonists (AID 488983).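 Also: calcium flux response to an EC80 dopamine challenge measured with no-wash dye; nearly all actives have a fitted effect of over 65% in size.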 Also: potency is read from the fitted curve at half-maximal effect. In outline:
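Cells are induced with tetracycline and incubated overnight at 30 C, then loaded with calcium dye for 30 to 90 minutes at room temperature. Compound addition is followed by a 180 s read, then an EC80 dopamine addition and another 180 s read.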

Assay [9] addresses Thyrotropin-releasing hormone receptor (Homo sapiens) (UniProt P34981). In words: qHTS for Small Molecule Agonists and Allosteric Enhancers of Human TRH Receptor: Validation Screen for Agonists (AID 493127;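 active = calcium activation more than 3 SD above the typical response in the agonist read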;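 also: intracellular calcium rise by fluo-8 fluorescence before TRH EC20 addition; 0% is about no effect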). The conditions noted are these: TRH receptor agonist cell assay; at 2 µM; hits give high values. A digest of the protocol: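 Cells 2000/well, 10% FCS, 18 h 33.5C/5% CO2 → fluo-8 Ca dye, RT 30 min–1.5 h → FDSS baseline 10 × 1 s → compound added → 230 cycles (1 s/cycle) agonist mode. TRH controls.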

Assay [10] concerns the target ATP-dependent 6-phosphofructokinase (Trypanosoma brucei brucei) (UniProt O15648). Briefly: qHTS Assay to Find Inhibitors of T. brucei phosphofructokinase: hit validation (AID 492961).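 Also: luminescence reports ADP formed as PFK phosphorylates fructose-6-phosphate with ATP; series mostly up to about 51 µM; % is scaled to controls: 0 for no effect and ±100 for the full control effect.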 In outline:
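In this biochemical qHTS validation, titrated compounds were tested against 1.25 nM PFK with 0.1 mM ATP and 0.5 mM F6P. Percent activity came from controls lacking or containing enzyme.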

Chain of Thyrotropin-releasing hormone receptor (Homo sapiens) (P34981 whole entry, looked up): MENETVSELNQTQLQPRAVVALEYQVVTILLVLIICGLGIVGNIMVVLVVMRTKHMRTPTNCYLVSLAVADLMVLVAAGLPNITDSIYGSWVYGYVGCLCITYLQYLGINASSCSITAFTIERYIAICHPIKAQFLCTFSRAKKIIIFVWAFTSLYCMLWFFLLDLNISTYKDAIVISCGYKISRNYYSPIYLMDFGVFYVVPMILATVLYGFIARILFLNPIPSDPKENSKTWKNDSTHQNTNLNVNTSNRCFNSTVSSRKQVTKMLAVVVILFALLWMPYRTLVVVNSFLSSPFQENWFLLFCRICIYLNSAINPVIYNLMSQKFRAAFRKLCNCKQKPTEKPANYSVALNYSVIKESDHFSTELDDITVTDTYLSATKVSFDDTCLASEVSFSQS
Chain of ATPase family AAA domain-containing protein 5 (Homo sapiens) (Q96QE3 whole entry, looked up, the tested form may be a part): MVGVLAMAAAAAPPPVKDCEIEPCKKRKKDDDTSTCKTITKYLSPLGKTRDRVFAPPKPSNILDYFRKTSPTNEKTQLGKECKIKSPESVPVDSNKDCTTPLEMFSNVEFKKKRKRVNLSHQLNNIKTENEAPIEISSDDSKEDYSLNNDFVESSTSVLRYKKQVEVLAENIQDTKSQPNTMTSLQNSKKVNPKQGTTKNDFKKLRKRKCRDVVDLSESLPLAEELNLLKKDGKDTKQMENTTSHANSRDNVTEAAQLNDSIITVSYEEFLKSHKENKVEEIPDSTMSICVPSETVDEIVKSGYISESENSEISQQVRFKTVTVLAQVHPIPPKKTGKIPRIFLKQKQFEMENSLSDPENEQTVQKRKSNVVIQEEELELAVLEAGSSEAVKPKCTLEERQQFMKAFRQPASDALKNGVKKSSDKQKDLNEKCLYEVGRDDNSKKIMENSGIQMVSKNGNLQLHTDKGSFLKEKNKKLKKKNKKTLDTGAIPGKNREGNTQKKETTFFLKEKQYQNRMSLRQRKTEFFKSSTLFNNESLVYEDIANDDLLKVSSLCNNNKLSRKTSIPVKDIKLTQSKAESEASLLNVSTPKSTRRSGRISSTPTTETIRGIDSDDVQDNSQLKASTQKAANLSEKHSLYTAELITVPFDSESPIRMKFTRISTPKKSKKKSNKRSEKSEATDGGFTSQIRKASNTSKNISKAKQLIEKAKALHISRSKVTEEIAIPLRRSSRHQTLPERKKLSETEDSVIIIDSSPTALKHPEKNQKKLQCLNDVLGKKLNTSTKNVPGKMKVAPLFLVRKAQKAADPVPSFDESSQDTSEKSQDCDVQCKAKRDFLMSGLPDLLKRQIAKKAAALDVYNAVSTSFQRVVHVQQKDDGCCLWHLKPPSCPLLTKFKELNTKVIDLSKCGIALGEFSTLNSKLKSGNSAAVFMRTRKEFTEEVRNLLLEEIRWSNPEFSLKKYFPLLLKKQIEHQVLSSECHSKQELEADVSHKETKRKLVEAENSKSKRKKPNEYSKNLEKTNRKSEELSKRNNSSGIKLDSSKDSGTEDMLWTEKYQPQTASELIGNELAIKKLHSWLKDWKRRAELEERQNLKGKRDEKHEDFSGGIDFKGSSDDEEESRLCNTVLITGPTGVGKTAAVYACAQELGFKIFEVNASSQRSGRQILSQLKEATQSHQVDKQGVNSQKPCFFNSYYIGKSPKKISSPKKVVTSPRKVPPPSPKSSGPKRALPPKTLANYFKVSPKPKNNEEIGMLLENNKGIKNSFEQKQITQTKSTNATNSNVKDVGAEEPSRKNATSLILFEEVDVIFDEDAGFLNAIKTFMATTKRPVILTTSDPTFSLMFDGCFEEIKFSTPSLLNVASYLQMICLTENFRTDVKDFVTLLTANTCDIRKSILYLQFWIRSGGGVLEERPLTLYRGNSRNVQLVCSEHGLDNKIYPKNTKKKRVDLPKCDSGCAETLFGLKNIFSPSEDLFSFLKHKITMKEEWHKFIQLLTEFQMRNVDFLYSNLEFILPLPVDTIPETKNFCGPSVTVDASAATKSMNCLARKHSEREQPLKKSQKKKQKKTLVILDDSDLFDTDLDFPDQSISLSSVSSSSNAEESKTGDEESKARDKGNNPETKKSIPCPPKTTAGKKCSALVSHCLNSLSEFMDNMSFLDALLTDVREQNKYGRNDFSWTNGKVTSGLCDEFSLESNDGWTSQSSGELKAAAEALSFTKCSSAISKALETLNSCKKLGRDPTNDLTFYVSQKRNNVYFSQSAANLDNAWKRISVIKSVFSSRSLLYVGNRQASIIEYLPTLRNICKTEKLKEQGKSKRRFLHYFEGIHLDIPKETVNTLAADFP
Chain of Methanococcus maripaludis chaperonin (MmCpn) (Q6LX38 1-543): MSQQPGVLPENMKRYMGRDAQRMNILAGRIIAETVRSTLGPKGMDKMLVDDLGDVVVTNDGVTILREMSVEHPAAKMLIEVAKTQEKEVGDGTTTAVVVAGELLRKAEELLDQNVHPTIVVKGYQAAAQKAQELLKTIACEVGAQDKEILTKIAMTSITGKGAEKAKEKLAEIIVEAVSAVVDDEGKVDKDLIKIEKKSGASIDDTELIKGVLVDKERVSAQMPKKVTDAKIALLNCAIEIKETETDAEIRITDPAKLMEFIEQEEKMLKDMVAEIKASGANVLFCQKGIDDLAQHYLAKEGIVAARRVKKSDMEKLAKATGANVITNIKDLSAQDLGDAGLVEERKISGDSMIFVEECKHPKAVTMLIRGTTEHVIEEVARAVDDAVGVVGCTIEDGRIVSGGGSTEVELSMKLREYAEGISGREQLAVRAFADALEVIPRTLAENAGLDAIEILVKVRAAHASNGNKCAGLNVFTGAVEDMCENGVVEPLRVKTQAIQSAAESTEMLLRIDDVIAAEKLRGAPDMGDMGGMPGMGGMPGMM
Chain of Transient receptor potential cation channel subfamily V member 1 (Homo sapiens) (Q8NER1 whole entry, looked up): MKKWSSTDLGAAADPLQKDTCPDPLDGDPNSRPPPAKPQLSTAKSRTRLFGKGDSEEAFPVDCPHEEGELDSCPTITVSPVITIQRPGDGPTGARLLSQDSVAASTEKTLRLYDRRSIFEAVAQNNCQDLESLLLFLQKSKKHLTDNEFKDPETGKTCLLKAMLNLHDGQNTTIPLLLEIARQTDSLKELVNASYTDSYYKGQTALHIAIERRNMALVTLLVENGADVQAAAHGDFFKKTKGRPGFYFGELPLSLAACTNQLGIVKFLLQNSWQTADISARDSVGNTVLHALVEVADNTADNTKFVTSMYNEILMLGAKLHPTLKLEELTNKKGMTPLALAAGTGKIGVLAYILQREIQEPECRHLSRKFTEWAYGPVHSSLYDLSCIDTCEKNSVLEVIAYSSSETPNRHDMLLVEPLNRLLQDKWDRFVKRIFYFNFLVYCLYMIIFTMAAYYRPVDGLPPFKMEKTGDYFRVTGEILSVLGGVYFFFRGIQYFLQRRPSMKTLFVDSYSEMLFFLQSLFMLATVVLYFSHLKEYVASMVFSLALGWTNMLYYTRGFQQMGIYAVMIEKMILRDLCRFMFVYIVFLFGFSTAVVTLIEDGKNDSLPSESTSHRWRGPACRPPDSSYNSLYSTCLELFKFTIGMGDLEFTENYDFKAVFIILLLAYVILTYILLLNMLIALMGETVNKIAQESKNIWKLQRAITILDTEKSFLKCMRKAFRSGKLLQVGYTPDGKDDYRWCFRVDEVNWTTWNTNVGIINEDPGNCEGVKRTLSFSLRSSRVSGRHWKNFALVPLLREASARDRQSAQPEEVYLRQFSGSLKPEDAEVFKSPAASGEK
Chain of Thyrotropin receptor (Homo sapiens) (P16473 whole entry, looked up): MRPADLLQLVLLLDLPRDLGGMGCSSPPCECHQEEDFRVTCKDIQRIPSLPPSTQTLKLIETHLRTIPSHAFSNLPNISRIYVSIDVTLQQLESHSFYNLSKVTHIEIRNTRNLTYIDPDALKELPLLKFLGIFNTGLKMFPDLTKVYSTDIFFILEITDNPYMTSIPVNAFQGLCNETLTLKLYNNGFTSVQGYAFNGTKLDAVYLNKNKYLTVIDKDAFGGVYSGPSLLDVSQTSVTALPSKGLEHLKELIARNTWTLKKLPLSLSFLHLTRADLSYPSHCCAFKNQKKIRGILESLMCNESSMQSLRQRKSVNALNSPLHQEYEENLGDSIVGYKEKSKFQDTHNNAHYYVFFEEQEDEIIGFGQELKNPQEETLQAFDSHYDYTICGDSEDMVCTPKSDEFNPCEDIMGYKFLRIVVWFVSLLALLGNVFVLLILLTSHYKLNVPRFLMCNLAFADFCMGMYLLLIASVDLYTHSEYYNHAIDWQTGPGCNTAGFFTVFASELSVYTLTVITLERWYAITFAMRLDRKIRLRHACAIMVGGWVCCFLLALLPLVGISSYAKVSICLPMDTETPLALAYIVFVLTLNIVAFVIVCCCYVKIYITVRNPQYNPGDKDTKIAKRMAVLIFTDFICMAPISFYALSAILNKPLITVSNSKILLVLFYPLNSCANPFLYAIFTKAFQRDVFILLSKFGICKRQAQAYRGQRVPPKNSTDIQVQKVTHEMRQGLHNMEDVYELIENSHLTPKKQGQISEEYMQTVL
Chain of D(1A) dopamine receptor (Homo sapiens) (P21728 whole entry, looked up): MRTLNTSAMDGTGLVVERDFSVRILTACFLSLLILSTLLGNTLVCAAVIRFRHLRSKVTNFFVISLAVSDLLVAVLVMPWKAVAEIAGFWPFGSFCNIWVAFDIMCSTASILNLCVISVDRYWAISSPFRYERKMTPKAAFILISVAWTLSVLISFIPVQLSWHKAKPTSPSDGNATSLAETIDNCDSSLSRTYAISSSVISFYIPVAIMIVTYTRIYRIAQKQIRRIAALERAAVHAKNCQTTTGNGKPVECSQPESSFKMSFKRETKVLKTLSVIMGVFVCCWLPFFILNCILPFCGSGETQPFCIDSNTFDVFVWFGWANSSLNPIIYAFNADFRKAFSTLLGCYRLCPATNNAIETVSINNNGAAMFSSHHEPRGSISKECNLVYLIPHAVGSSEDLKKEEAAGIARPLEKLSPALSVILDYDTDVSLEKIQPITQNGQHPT

With `O=c1[nH]c2ccccc2n1C1CCN(CCCC(c2ccc(F)cc2)c2ccc(F)cc2)CC1`, the compound was classed as inactive in assay [1], in assay [2] and in assay [3]. In addition, the Potency result in [4], in [5] and in assay [6] was “inactive” each time. The Potency in assay [7] was 11.6 µM (active).
With `Fc1ccc(C(OCCN2CCN(CCCc3ccccc3)CC2)c2ccc(F)cc2)cc1`, the compound was classed as inactive in [1], in [2] and in assay [3]. Besides, the Potency result in assay [4], in [5], in [8] and in [6] was “inactive” throughout. Moreover, the Potency in [7] was 23.1 µM (active). In addition, the activation in assay [9] is -5.62%.
Take `CCCN1CCC[C@@H]2Cc3nc(N)ncc3C[C@H]21`: the compound was called inactive in [1], in assay [2] and in [3]. For the same compound, the Potency entry in assay [4], in assay [5], in assay [8], in assay [6] and in [7] was “inactive” throughout. The activation in [9] is 0.562%.
On to `CNCC(O)c1ccc(O)cc1` (configuration not stated), for which the compound was classed as inactive in assay [1], in assay [2] and in assay [3]. Also, the Potency entry in assay [4], in assay [5], in [8], in assay [6] and in [7] was “inactive” throughout. In addition, in assay [9], the activation was 1.12%.
As for `CC(=O)[C@H]1CC[C@H]2[C@@H]3CC[C@H]4C[C@H](O)CC[C@]4(C)[C@H]3C(=O)C[C@]12C`, the result in assay [1], in [2] and in assay [10] was inactive. In addition, the Potency result in assay [4], in assay [5], in [8], in [6] and in assay [7] was “inactive” each time. For the same compound, the activation in assay [9] was 1.5%.
As to `CN1C[C@H](CNC(=O)OCc2ccccc2)C[C@@H]2c3cccc4c3c(cn4C)C[C@H]21`, the compound was classed as inactive in assay [1] and in assay [3]. The Potency entry in assay [4], in assay [5] and in assay [6] was “inactive” in each case. In addition, in assay [8], the Potency was 0.447 µM (active). Also, the activation in [9] was 7.38%.
`Cc1ncc(CNC(=O)N(CCCl)N=O)c(N)n1`: the outcome in assay [1], in assay [2] and in assay [3] was inactive. Also, the Potency entry in assay [4], in assay [5], in assay [8], in assay [6] and in [7] was “inactive” each time. Besides, the activation in assay [9] is 1.5%.
On to `NCC(O)c1ccc(O)cc1` (configuration not stated), for which the compound was called inactive in assay [1], in assay [2] and in assay [3]. The Potency result in assay [4], in [5], in [8], in assay [6] and in assay [7] was “inactive” each time. For the same compound, the activation in assay [9] was 0.812%.
As for `Nc1ccncc1`, the compound was called inactive in assay [1], in [2] and in assay [3]. For the same compound, the Potency entry in assay [4], in assay [5], in assay [8], in assay [6] and in assay [7] was “inactive” each time. Also, the activation in [9] was 1.19%.
Consider `O=C1NCN(c2ccccc2)C12CCN(CC1COc3ccccc3O1)CC2` (configuration not stated), for which the compound was classed as inactive in [1], in assay [2] and in [3]. The Potency entry in assay [4], in [5], in assay [8] and in [6] was “inactive” in each case. Besides, in assay [9], the activation is 0.562%.
Take `c1ccc2c(c1)OCC(C1=NCCN1)O2` (configuration not stated): the compound was classed as inactive in assay [1], in [2] and in assay [3]. In addition, the Potency result in assay [4], in assay [5], in assay [8] and in assay [6] was “inactive” throughout. The Potency in [7] was 14.6 µM (active). For the same compound, in [9], the activation is 1.38%.
As to `COc1ccccc1N1CCNCC1`, the compound was classed as inactive in [1], in assay [2], in [3] and in assay [10]. For the same compound, the Potency entry in [4], in assay [5], in [6] and in assay [7] was “inactive” in each case. In addition, the activation in [9] was -7.69%.
Consider `C=C(C)[C@H]1Cc2c(ccc3c2O[C@@H]2COc4cc(OC)c(OC)cc4[C@@H]2C3=O)O1`, for which the result in assay [1], in assay [2] and in [3] was inactive. Also, the Potency entry in assay [4], in [5], in [8] and in assay [6] was “inactive” in each case. Moreover, the activation in assay [9] was 1.25%.
On to `Cc1cccc(C)c1NC1=NCCCS1`, for which the compound was called inactive in [1], in [2] and in assay [3]. Moreover, the Potency result in assay [4], in assay [5], in [8], in assay [6] and in assay [7] was “inactive” throughout. The activation in [9] was 0.688%.
On to `COC[C@H]1OC(=O)c2coc3c2[C@@]1(C)C1=C(C3=O)C2CCC(=O)[C@@]2(C)C[C@H]1OC(C)=O` (some centres not stated), for which the call in assay [1], in assay [2] and in assay [3] was inactive. The Potency result in [4], in [5], in [8], in assay [6] and in assay [7] was “inactive” in each case. Further, in assay [9], the activation is 0.25%.
In the case of `CCCC(C)(COC(N)=O)COC(=O)NC(C)C` (configuration not stated), the compound was classed as inactive in assay [1], in assay [2] and in assay [3]. The Potency result in assay [4], in assay [5], in assay [8], in assay [6] and in assay [7] was “inactive” in each case. In assay [9], the activation is -0.188%.
As to `c1ccc(C2CC2)c(OCC2=NCCN2)c1`, the compound was called inactive in assay [1], in [2] and in assay [3]. In addition, the Potency result in [4], in [5], in [8], in assay [6] and in assay [7] was “inactive” each time. Also, the activation in [9] is 0.562%.
